Measured values published in PubChem BioAssay AID624330 (Southern Research Specialized Biocontainment Screening …, 2012).
Among all 340,000 compounds or so, about 2,100 (0.62%) were called active.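 How the source made its calls: active means first-screen hits whose inhibition reached a set limit at any dose in the follow-up dose series; inconclusive means inhibition above the set first-screen limit but never retested; inactive means the rest.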 These entries were drawn from the full list. Potency and affinity values are given separately.

target: Rac GTPase-activating protein 1 (Homo sapiens) (UniProt Q9H0H5); test: blockers of MgcRacGAP-driven Rac1 GTP hydrolysis – biochemical, ADP Hunter fluorescence, primary and confirmatory, confirmation (AID 624330); details: MgcRacGAP-stimulated Rac1 GTP hydrolysis, at 30 µM, active compounds read high, GST-tagged Rac1 F28L mutant substrate;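 further: fluorescence reports GDP produced by GAP-driven GTP hydrolysis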
Sequence (Q9H0H5 whole entry, looked up): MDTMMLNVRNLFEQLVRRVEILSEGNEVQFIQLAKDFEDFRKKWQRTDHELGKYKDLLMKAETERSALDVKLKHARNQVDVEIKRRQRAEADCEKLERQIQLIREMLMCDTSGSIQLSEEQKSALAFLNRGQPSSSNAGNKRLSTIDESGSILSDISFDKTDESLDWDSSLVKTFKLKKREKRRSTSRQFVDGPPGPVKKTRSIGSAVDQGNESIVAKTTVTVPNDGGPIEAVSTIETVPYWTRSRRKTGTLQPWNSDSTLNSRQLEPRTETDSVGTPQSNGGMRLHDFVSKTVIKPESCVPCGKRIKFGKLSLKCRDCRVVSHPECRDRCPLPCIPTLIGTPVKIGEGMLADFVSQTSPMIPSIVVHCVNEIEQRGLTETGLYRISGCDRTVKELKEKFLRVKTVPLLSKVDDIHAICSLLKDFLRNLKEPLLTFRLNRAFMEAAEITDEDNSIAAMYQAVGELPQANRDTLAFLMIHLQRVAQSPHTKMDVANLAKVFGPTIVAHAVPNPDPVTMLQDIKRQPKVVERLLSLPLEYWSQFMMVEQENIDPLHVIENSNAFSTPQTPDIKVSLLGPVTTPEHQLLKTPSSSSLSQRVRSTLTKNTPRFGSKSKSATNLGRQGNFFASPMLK

inhibition, inactive:
COC(=O)C[C@@H]1C[C@H]2c3cc(N(C)C)ccc3O[C@H]2[C@H](CO)O1 18.6%
COc1ccccc1CNC(=O)C[C@@H]1C[C@H]2c3cc(NC(=O)c4ccc5c(c4)OCO5)ccc3O[C@H]2[C@@H](CO)O1 13.4%
O=C1CN(S(=O)(=O)c2cccc(Cl)c2Cl)c2ccccc2N1 4.66%
COc1cc([N+](=O)[O-])ccc1NC(=O)CCN1C(=O)C2C3CCC(C3)C2C1=O (stereo not drawn) 6.61%
COc1ccc(C)cc1NC(=O)CNCc1cccs1 0.81%
S=C(NCc1ccco1)Nc1ccc(Oc2ccccc2)cc1 1.09%
COc1ccc(NC(=O)Cc2cccs2)c(OC)c1 8.99%
O=C(NCc1ccco1)c1ccc(Oc2ccccc2)cc1 1.55%
O=C(Cc1ccccc1)Nc1ccc(N2CCCCC2)cc1 1.26%
CC(=O)c1ccc(NC(=O)CNCc2cccs2)cc1 28.6%
O=C(CNCc1cccs1)Nc1ccc(S(=O)(=O)N2CCCCC2)cc1 14.5%
O=C(CNC(=O)c1ccco1)Nc1ccc(N2CCCCCC2)cc1 30.4%
CCCOC(=O)C(C)n1cnc2scc(-c3ccc(C)cc3)c2c1=O (stereo not drawn) 8.26%
N#CC(=C(O)CN1CCN(c2ccccc2F)CC1)c1nc(-c2ccccc2)cs1 6.97%
CCOC(=O)CSc1nc2ccc(N3CCOCC3)cc2c(=O)n1Cc1ccccc1 1.81%
O=C1NCC(NC(=O)C(F)(F)F)c2cc3c(cc21)OCO3 (stereo not drawn) -0.85%
CCN1C(=O)[C@H]2[C@H]3CN=C(SCc4ccccc4)N3[C@@](C)(C(=O)OC)[C@H]2C1=O 13.1%
Cc1ccc(C(=O)c2c(NC(=O)CSc3nnc(N)s3)sc3c2CCCC3)cc1 -2.45%
CCOC(=O)N1CCN(CC(=O)Nc2ccc(Oc3ccccc3)cc2)CC1 5.48%
CCN(CC)C(=O)C(=O)Nc1ccc(Oc2ccccc2)cc1 2.61%
Cc1ccc(-c2nc3cnccn3c2Nc2ccc3c(c2)OCCO3)o1 12.5%
CN(C)c1ccc(-n2cccc2/C=N/n2cnnc2)cc1 9.83%
O=C(O)c1cccc(-n2cccc2/C=C\[N+](=O)[O-])c1 26.7%
COc1ccc(-n2cccc2C=O)cc1 4.9%
CCOc1ccc(-n2cccc2C=O)cc1 4.88%
CC(=O)NC(Cc1ccccc1C)C(=O)NC1CCN(c2nnnn2-c2ccccc2)CC1 (stereo not drawn) 3.78%
C#CCO[C@@H]1C[C@H](n2ccc(NC(=O)c3ccccc3)nc2=O)O[C@@H]1CO 7.23%
CSc1ncccc1C(=O)N1CCCC(N2CCN(c3ccccc3C)CC2)C1 (stereo not drawn) 10.5%
O=C(NC(c1ccccc1)c1ccccc1)C1CCCN(S(=O)(=O)c2cnc[nH]2)C1 (stereo not drawn) 1.47%
C=CCc1ccc(OCCOCCN(C)C)c(OC)c1 11.5%
C=CCc1ccc(OCCOCCNCCOC)c(OC)c1 8.29%
COc1cccc(NC(=O)COc2ccc(C(=S)N3CCN(C)CC3)cc2OC)c1 7.49%
Cc1ccc(NC(=O)CSc2nn(-c3ccccc3)c(=S)s2)cc1S(=O)(=O)N(C)C 2.35%
O=C(c1ccccc1F)N1CCN(C(=O)C2CC2)CC1 3.19%
CC1(C)O[C@@H]2[C@H](O1)[C@@H](COS(=O)(=O)O)O[C@H]2n1ccc(=O)[nH]c1=O 2.43%
CC1(C)O[C@@H]2[C@H](O1)[C@@H](COS(=O)(=O)O)O[C@H]2n1cnc2c(=O)[nH]cnc21 7.41%
CC1CN(S(=O)(=O)N(C)C)CCN1S(=O)(=O)N(C)C (stereo not drawn) 5.65%
CCOC(=O)c1c(N)sc(-c2ccccc2)c1C 27.2%
COC(=O)c1c(N)sc(Cc2ccccc2)c1C 7.62%
CC(C)c1ccc(N2C(=O)CC(Sc3ncccn3)C2=O)cc1 (stereo not drawn) 1.68%
CC1=C(C)CS(=O)N(S(=O)(=O)c2ccccc2)C1 (stereo not drawn) 30.6%
O=S(=O)(c1ccccc1)N1CCN(S(=O)(=O)c2ccccc2)C1 3.12%
Cc1cccc(C(=O)NCC(c2ccc(F)cc2)N2CCOCC2)c1 (stereo not drawn) 3.85%
Cc1ccc(C)c(CSc2ncccc2C(=O)O)c1 9.95%
NC(=O)c1ccc2c(c1)OCCO2 -2.13%
O=C(c1ccccc1)c1ccc2c(c1)OCCOCCOCCOCCO2 -8.09%
O=C(Nc1cccnc1)c1cccc(NC(=O)c2ccco2)c1 11.1%
O=C(Nc1cccc(S(=O)(=O)Nc2ccccc2F)c1)c1ccco1 0.67%
N#Cc1cc([N+](=O)[O-])ccc1NCCCn1ccnc1 -2.38%
Cn1c(=O)c2ccccc2n2c(CCl)nnc12 -0.09%
Cc1nnc2n(-c3ccccc3)c(=O)c3ccccc3n12 9.66%
Cc1ccccc1-n1c(=O)c2ccccc2n2cnnc12 2.97%
CCCCCn1c(=O)c2ccccc2n2c(CCl)nnc12 1.94%
CCOCCCNC(=O)CCc1nnc2n(CCC(C)C)c(=O)c3ccccc3n12 7.91%
Cc1ccccc1-n1c(=O)c2ccccc2n2c(=O)[nH]nc12 3.11%
CN1CCN(C(=O)/C(=C/c2ccco2)NC(=O)c2ccccc2)CC1 3.42%
CC1CCCCN1C(=O)NC1CC(=O)N(c2ccc3c(c2)OCCO3)C1 (stereo not drawn) 4.77%
CCCOc1ccc(C(=O)ON=C2CCN(C)CC2)cc1 5.39%
Cc1ccc(-c2csc3ncnc(N4CCN(Cc5ccccc5)CC4)c23)cc1 4.03%
O=C(CN1C(=O)NC2(CCOc3ccccc32)C1=O)c1ccc[nH]1 (stereo not drawn) -0.33%
COc1ccccc1CNc1nc2nc(C)c(Cl)c(=O)n2[nH]1 3.76%
Cc1nc2sc(C(c3cccs3)N3CCN(C(=O)c4ccco4)CC3)c(O)n2n1 (stereo not drawn) 1.66%
CCc1cc2c(=O)c(-c3cscn3)coc2cc1O -2.61%
Cc1cc(O)cc(O)c1C(=O)Cc1cscn1 7.26%
CCc1cc(/C(Cc2ccccn2)=N\Nc2ccccc2)c(O)cc1O 5.83%
CCc1cc(/C(Cc2ccc3ccccc3n2)=N\O)c(O)cc1O 22.8%
CCc1cc(C(=O)Cc2ccccn2)c(O)cc1O -7.09%
Cc1cc(O)c(C(=O)Cc2csc(C)n2)c(O)c1 1.16%
CCOC(=O)N1CCC(=NNC(=O)NC2CCCCC2)CC1 -0.13%
Cn1c(=O)n(C)c2cc(/C=N/N=C3/NC(=O)C(CC(=O)O)S3)ccc21 (stereo not drawn) 11.1%
Nn1c(SCC(=O)NCC2CCCO2)nnc1-c1cc(Cl)ccc1Cl (stereo not drawn) 5.2%
COc1ccccc1OCC(=O)NNC(=O)CSC(=S)N1CCCC1 8.8%
CC(C)C(NC(=O)CNC(=O)OC(C)(C)C)C(=O)NCc1ccc(Cl)cc1 (stereo not drawn) 4.12%
c1ccc(COc2ccc(OCCCN3CCCC3)cc2)cc1 15.1%
c1ccc(OCCCCN2CCCCC2)cc1 12.9%
CCOc1cccc(OCCOCCN2CCCC2)c1 25%
CN1CCN(CCOc2ccc(Cc3ccccc3)cc2)CC1 10.6%
CCOc1ccc(OCCN2CCCCC2)cc1 19.4%
COc1ccc(OCCOCCN2CCOCC2)cc1 12.8%
COc1ccc(OCCOCCN2CCc3ccccc3C2)cc1 28.9%
CCN1CCN(CCOCCOc2ccccc2)CC1 28.1%
CC(Sc1nnc(-c2ccccc2F)n1C)C(=O)NC1CCCCC1 (stereo not drawn) 6.18%
CCOC(=O)c1c(C)sc(Sc2ccc(Cl)cc2[N+](=O)[O-])c1OC 4.34%
Cc1ccnc(SC2CC(=O)N(c3ccc(F)cc3)C2=O)n1 (stereo not drawn) 1.56%
C(=N\N=C\c1ccccn1)/c1ccccn1 3.13%
COc1ccc(CN(C)C(=O)[C@H](Cc2ccccc2)NC(=O)c2ccco2)c(OC)c1 0.3%
COCCCNC(=O)CC1C[C@H](C(=O)N2CCOCC2)[C@@]2(C)c3[nH]c4ccc(OC)cc4c3CCN2C1=O (stereo partly drawn) 8.55%
Cc1ccccc1N(CC(=O)N/N=C/c1cc(Br)c(C)o1)S(C)(=O)=O 4.93%
O=S(=O)(NCCN1CCOCC1)c1ccc2c(c1)OCCO2 3.86%
C/C(=N\NC(=O)C1(C)CC1(Br)Br)c1cccc(NC(=O)c2ccc(C)o2)c1 (stereo not drawn) 5.18%
O=C(C1=NN[C@@H]2C(=O)N(Cc3ccccc3)C(=O)[C@H]12)c1ccc([N+](=O)[O-])cc1 14.7%
COc1ccc(/C=C2\SC(N3CCc4ccccc4C3)=NC2=O)cc1OC 10.4%
O=C(CCC(=O)c1cccs1)NCC(c1ccc(F)cc1)N1CCOCC1 (stereo not drawn) 4.84%
Cc1cccc(N2CCN(C(=O)c3ccc4c(c3)c(C)c(C)n4C)CC2C)c1 (stereo not drawn) -37%
Cc1cc(C)n(CC(=O)N2c3ccccc3Sc3ccccc32)n1 4.56%
Cc1nn(CC(O)CN2c3ccccc3Sc3ccccc32)c(C)c1Br (stereo not drawn) 7.34%
COc1ccc(NCc2ccc([N+](=O)[O-])s2)cc1 23.5%
COc1ccccc1NCc1ccc([N+](=O)[O-])s1 15.3%
